Source: PubChem BioAssay AID1508602 (The Scripps Research Institute Molecular Screening Center, 2020)
About 6,800 (1%) of roughly 650,000 compounds were called active. No stated cut-off is given here; in the data, active means activation above about 4.9%; inactive means the rest. This excerpt belongs to a sample that is enriched for actives.

Target: G-protein coupled receptor 151 (Homo sapiens) (UniProt Q8TDV0)
Assay: activates the human receptor GPR151, primary screen, cell-based, PathHunter beta-arrestin, luminescence (AID 1508602);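 further: 0% = median of compound wells and 100% = cells with positive control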
Conditions: PathHunter beta-arrestin GPR151 cells, at 11.2 µM, hits give high values

Sequence of G-protein coupled receptor 151 (Homo sapiens) (Q8TDV0 whole entry, looked up): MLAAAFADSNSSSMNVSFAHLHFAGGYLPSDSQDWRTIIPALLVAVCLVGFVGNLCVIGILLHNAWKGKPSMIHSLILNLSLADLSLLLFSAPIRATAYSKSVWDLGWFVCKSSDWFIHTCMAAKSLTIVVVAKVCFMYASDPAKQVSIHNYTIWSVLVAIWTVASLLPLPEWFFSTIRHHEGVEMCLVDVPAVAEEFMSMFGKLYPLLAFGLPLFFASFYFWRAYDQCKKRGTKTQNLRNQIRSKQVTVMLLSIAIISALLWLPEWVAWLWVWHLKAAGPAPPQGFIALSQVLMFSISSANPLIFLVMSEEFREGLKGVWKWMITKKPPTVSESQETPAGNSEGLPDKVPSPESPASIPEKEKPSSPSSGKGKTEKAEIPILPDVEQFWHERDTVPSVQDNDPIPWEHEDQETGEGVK

Compound | activation
CCC(CC)C(=O)Nc1cccc(C(=O)N2CCCC2)c1 | 5.74% (active)
Cc1sc2ncnc(SC3CCCCN(C(=O)c4ccc(F)cc4)C3=O)c2c1C (stereo not drawn) | 2.61% (inactive)
O=C(CCC1=NS(=O)(=O)c2ccccc2N1)N1CCN(c2ccccc2)CC1 | 0.684% (inactive)
Cc1cnc(CNC(=O)c2ccc3cncc(-c4cc5ccccc5o4)c3n2)cn1 | -1.58% (inactive)
COC(=O)c1c(NC(=O)Nc2ccc(Cl)c(Cl)c2)sc2c1CCCC2 | 8.57% (active)
CN(C)C(=O)c1cc(-c2cn[nH]c2)ccc1NC(=O)OCc1ccccc1 | 0.0349% (inactive)
Cc1cccc(Nc2nnc(SCC(=O)N3CCCC3=O)s2)c1C | -1.1% (inactive)
CSc1ccc(/C=N/NC(N)=S)cc1 | 0.328% (inactive)
O=C(O)CC(NC(=O)c1ccccc1)c1ccc(F)cc1 (stereo not drawn) | -0.457% (inactive)
COCCNc1nc2nonc2nc1N1CCC(N2C[C@@H](C)O[C@@H](C)C2)CC1 | -0.822% (inactive)
COc1ccc(CC(=O)Nc2ccc(C(=O)Nc3ccccc3C(=O)O)cc2)cc1 | 1.57% (inactive)
O=C(Nc1cccc(Oc2ccc(C(=O)O)c(C(=O)O)c2)c1)c1cccs1 | -1.23% (inactive)
CCSc1nnc(NC(=O)CSc2nc3ccccc3[nH]2)s1 | 0.0173% (inactive)
O=C(CC1C(=O)NCCN1C(=O)c1ccc([N+](=O)[O-])cc1)Nc1cccc(Cl)c1 (stereo not drawn) | 7.94% (active)
O=C(c1ccc(Cl)cc1)N1CCCC1 | -0.435% (inactive)
COCCn1nnnc1C(c1cc2c(C)cc(C)cc2[nH]c1=O)N1CCCC(C)C1 (stereo not drawn) | 0.229% (inactive)
CCOc1cc(C2C3=C(CCCC3=O)NC3=C2C(=O)CCC3)ccc1OCc1ccc(F)cc1 | -0.184% (inactive)
CC(C)C[C@@H]1NC(=O)[C@H]2CN(Cc3ccccc3Cl)CCN2C1=O | 1.34% (inactive)
Cc1cc(C)cc(N(C(C)C(=O)Nc2ccc(Cl)cc2)S(C)(=O)=O)c1 (stereo not drawn) | -1.25% (inactive)
COc1ccc(NCN2C(=O)c3cc(Cl)c(Cl)cc3C2=O)cc1 | -1.71% (inactive)

Compound | activation
CCCNC(=O)N1CCC2(CC1)OCc1ccccc1O2 | -0.163% (inactive)
COC(=O)c1cc(NC(=O)COc2ccc([N+](=O)[O-])cc2)cc(C(=O)OC)c1 | 5.49% (active)
Cc1ccc(NC(=O)Cn2cc(-c3ccccc3)c(N3CCOCC3)n2)c(C)c1 | 4.93% (active)
COc1ccc(-c2cn3c(NC(=O)c4ccccc4)cnc3cn2)cc1 | -2.03% (inactive)
N#CCCn1c2ccc(Cl)cc2c2cc(Cl)ccc21 | 2.4% (inactive)
CCCOC(=O)C1=C(C)NC(=O)NC1c1ccccc1 (stereo not drawn) | -1.76% (inactive)
COC(=O)c1c(NC(=O)/C(C#N)=C/c2cccs2)sc2c1CCCC2 | -2.04% (inactive)
CCOCCCNC(=O)/C(C#N)=C/c1c(Oc2ccc(CC)cc2)nc2ccccn2c1=O | -7.56% (inactive)
CCOC(=O)c1cccc(NC(=O)/C=C/c2ccccc2)c1 | 5.45% (active)
CCN(CC)c1nc(NCc2ccccc2)nc(NCc2ccc3c(c2)OCO3)n1 | 0.801% (inactive)
C/C(=N\NC(=O)CNC(=O)c1ccccc1Br)c1ccccc1 | -0.31% (inactive)
Nc1[nH]c(=O)[nH]c(=O)c1N=Nc1cccc(Br)c1 | -1.15% (inactive)
COc1cc(C2C3=C(CCCC3=O)NC3=C2C(=O)CCC3)cc(Cl)c1O | 1.16% (inactive)
COc1cc(OC)cc(C(=O)Nc2ccc3c4c(cccc24)CC3)c1 | 16.6% (active)
C#CCN1C(=O)S/C(=C/c2cc(Cl)c(O)c(OC)c2)C1=O | 2.53% (inactive)
CCCc1nnc(NC(=O)C(C)Oc2ccccc2)s1 (stereo not drawn) | 0.536% (inactive)
O=C1CN(CC(=O)Nc2c(Cl)cc(Cl)cc2Cl)CCN1 | 0.357% (inactive)
O=C(CSc1nnnn1-c1ccc2c(c1)OCCO2)NNC(=O)c1ccco1 | 2.23% (inactive)
O=c1sc2sc(=S)sc2s1 | -0.693% (inactive)
COc1ccc(CON2C(=O)c3ccccc3C2=O)cc1Cl | -1.06% (inactive)

Compound | activation
c1ccc(-c2nc(-c3cccs3)[nH]c2-c2cccs2)cc1 | 6.25% (active)
O=C(NCCc1ccccn1)c1cn2ccsc2n1 | 0.225% (inactive)
CCOC(=O)c1c(-c2ccc(OC)cc2)oc2ccc(OC(=O)c3ccccc3OC)cc12 | -0.167% (inactive)
COc1ccc(C(=O)Nc2ccc(S(=O)(=O)NC(C)C)cc2)cc1 | 5.49% (active)
Nc1nc(NC(=O)/C=C/c2ccccc2)nn1-c1ccccc1 | 0.0795% (inactive)
Cc1ccc(C(=O)NCc2nc3nc(C)cc(C)n3n2)cc1 | 0.459% (inactive)
O=S(=O)(c1ccc(F)cc1)N1CCN(C(=S)NC2CCCC2)CC1 | -1.65% (inactive)
CCC(C)OC(=O)C1=C(C)NC2=C(C(=O)CC(c3ccccc3)C2)C1c1ccccc1OCc1ccccc1 (stereo not drawn) | 1.93% (inactive)
CCOc1ccc(-c2ccc(SCC(=O)Nc3cc(C)on3)nn2)cc1 | 1.58% (inactive)
O=C1CC(N2CCN(c3ccc(Cl)cc3)CC2)C(=O)N1c1ccc(Cl)c(Cl)c1 (stereo not drawn) | -0.621% (inactive)
O=C(Nc1ccc(Cl)c(-c2nc3ccccc3o2)c1)c1cc([N+](=O)[O-])ccc1Cl | 0.267% (inactive)
Cc1ccc(NC(=O)Cn2c(C)c(C=O)c3ccccc32)cc1C | 1.3% (inactive)
O=C(Nc1cccc(NC(=O)c2cccc(Cl)c2Cl)c1)c1ccco1 | -0.952% (inactive)
CN(C)c1cccc(Nc2nc3ccc(C(=O)Nc4ccc(N5CCOCC5)cc4)cc3s2)c1 | -1.45% (inactive)
O=C(Cn1nnc2ccccc21)N/N=C/c1cccnc1 | 0.99% (inactive)
COc1ccc(NC(=O)C2CC(=O)N(C3CCCCC3)C2)cc1 (stereo not drawn) | 0.591% (inactive)
CCOC(=O)C1=CN(C)C=C(C(=O)OCC)C1c1ccc(OC)cc1 | 5.01% (active)
CCOC(=O)C1=C(CC)OC(N)=C(C#N)C1c1ccc(C(F)(F)F)cc1 (stereo not drawn) | 5.43% (active)
